The nature of experiment [1]: NCI Yeast Anticancer Drug Screen. Data for the rad50 strain (AID 155).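 Also: 0% = growth of vehicle-only cultures of the same strain.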 As to conditions: S. cerevisiae rad50 strain growth inhibition; at 50.0 µM; active compounds read high. Put shortly:
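Yeast carrying a defined DNA repair defect were exposed to test compounds, and growth was compared with vehicle-treated controls to give percent inhibition.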

Experiment [2] can be described thus: NCI Yeast Anticancer Drug Screen. Data for the mec2-1 strain (AID 157). As to conditions: S. cerevisiae mec2-1 strain, at 50.0 µM, active compounds read high. In short, it runs like this: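 Cells of the genetically defined mec2-1 yeast strain are incubated with test compound. Inhibition of growth is calculated against vehicle-treated controls.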
The nature of experiment [3]: NCI Yeast Anticancer Drug Screen. Data for the sgs1 mgt1 strain (AID 161).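 Also: 0% = growth of cultures given vehicle only.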 Particulars: S. cerevisiae sgs1 mgt1 strain, at 50.0 µM, active compounds read high. Put shortly: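 Mutant yeast exposed to compound; growth scored against vehicle-only wells.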
Experiment [4] can be described thus: NCI Yeast Anticancer Drug Screen. Data for the cln2 rad14 strain (AID 165).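 Also: 0% = growth equal to vehicle treated cultures.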 As to conditions: S. cerevisiae cln2 rad14 strain, at 50.0 µM, active compounds read high. Put shortly: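 The screen exposed genetically defined yeast (cln2 rad14) to test compounds and scored growth inhibition relative to vehicle-treated controls.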
Experiment [5] can be described thus: NCI Yeast Anticancer Drug Screen. Data for the bub3 strain (AID 167). As to conditions: S. cerevisiae bub3 mutant strain, at 50.0 µM, active compounds read high. Put shortly: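 Compounds were applied to a genetically altered yeast strain carrying a cell-cycle control defect. Growth inhibition was scored against vehicle-treated controls.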
Experiment [6] is described as follows: NCI Yeast Anticancer Drug Screen. Data for the mlh1 rad18 strain (AID 175). Particulars: S. cerevisiae mlh1 rad18 strain growth inhibition; at 50.0 µM; active compounds read high. Put shortly: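 Compound-treated yeast growth, normalised to vehicle controls. Strain bears defined DNA repair mutations.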

SMILES strings stand for the structures. Compounds without any hit were thinned out: in the full panel of roughly 79,000, 15% have a hit. Unmarked numbers belong to inactive results. Activity calls are given as the source filed them. Rule as the data show it: active = growth inhibition above about 70%; inactive = the rest.

Regarding `O=c1cc[nH]c2cc(C(F)(F)F)ccc12`, the growth inhibition is -26.4% in experiment [1]; -39% in experiment [2]; -16.7% in experiment [3]; 10.1% in experiment [4]; -25.9% in experiment [5]; -34% in experiment [6].

On to `CCN(C(=S)Nc1cccc2ccccc12)c1ccccc1`, for which the growth inhibition is -4.05% in experiment [1]; -11.3% in experiment [2]; 11.7% in experiment [3]; 2.4% in experiment [4]; -3.65% in experiment [5]; -7.9% in experiment [6].

On to `COC(=O)c1ccc2c(ccc[n+]2C)c1`, for which the growth inhibition in experiment [1] is -0.6%; in experiment [2], 21.3%; in experiment [3] it was -7.05%; in experiment [4], 4.8%; in experiment [5], -3.45%; in experiment [6] it was 2.3%.

For `Cc1ccccc1N1C(N)=C(C#N)C(C#N)(C#N)C1c1ccccc1` (centres undefined), the growth inhibition was 8.8% in experiment [1]; 22.2% in experiment [2]; -14.6% in experiment [3]; -10.6% in experiment [4]; -12.4% in experiment [5]; 87.8% (active) in experiment [6].

Regarding `O=C(O)c1ccc(C(=O)c2ccccc2)c(C(=O)O)c1`, the growth inhibition in experiment [1] was -4.05%; in experiment [2], -1.8%; in experiment [3] it was -19.3%; in experiment [4] it was -8.7%; in experiment [5] it was -62.9%; in experiment [6], -17.4%.

With `CC(=O)OCCN(C)C`, the growth inhibition in experiment [1] is 3.4%; in experiment [2], -1.85%; in experiment [3] it was -16%; in experiment [4], 8.5%; in experiment [5], -19.4%; in experiment [6] it was -10.4%.

Turning to `COc1cc(C#N)cc(OC)c1OC`, the growth inhibition in experiment [1] was 26%; in experiment [2], -14.8%; in experiment [3], 2.85%; in experiment [4] it was 1.45%; in experiment [5], 1.85%; in experiment [6] it was -12.2%.

On to `CCCC(O)c1ccccc1Cl` (centres undefined), for which the growth inhibition is 21.8% in experiment [1]; 18.9% in experiment [2]; 24.9% in experiment [3]; 16% in experiment [4]; -28.4% in experiment [5]; 5.3% in experiment [6].

On to `CNC(CCNCCc1ccccc1)CNCCc1ccccc1` (centres undefined), for which the growth inhibition is 44.1% in experiment [1]; 4.8% in experiment [2]; 22.8% in experiment [3]; 3.85% in experiment [4]; 5.7% in experiment [5]; 22.2% in experiment [6].

Turning to `O=C(O)/C(=C\c1ccccc1[N+](=O)[O-])c1ccc(Cl)cc1`, the growth inhibition is -0.2% in experiment [1]; -14.1% in experiment [2]; -2.3% in experiment [3]; -46.8% in experiment [4]; -8.95% in experiment [5]; -1.8% in experiment [6].

As to `COc1ccc(N=N/C(=N/NC(=O)c2ccccc2)c2ccc(N(CCC#N)CCC#N)cc2C)cc1`, the growth inhibition in experiment [1] was -4.35%; in experiment [2], -13.5%; in experiment [3], -22.8%; in experiment [4], -7.2%; in experiment [5] it was -23.1%; in experiment [6], -44.5%.

`COc1ccc(/C=C/C(CC(NO)c2ccc(OC)cc2)=N\O)cc1` (centres undefined): the growth inhibition in experiment [1] was 0.1%; in experiment [2], -4.25%; in experiment [3] it was 3.05%; in experiment [4] it was -38%; in experiment [5], -8.7%; in experiment [6], 3.8%.

On to `CC(=O)OC1CC2CC3C(C)CCC3(C2(C)C)C1(C)O` (centres undefined), for which the growth inhibition in experiment [1] is -12.9%; in experiment [2], -0.25%; in experiment [3], -0.7%; in experiment [4], 0.7%; in experiment [5] it was 11.4%; in experiment [6] it was -11.5%.

On to `O=c1[nH]cc(COCCO)c(=O)[nH]1`, for which the growth inhibition in experiment [1] is -20.1%; in experiment [2] it was -2.8%; in experiment [3], -19.4%; in experiment [4] it was 7.4%; in experiment [5] it was -18%; in experiment [6], 7.2%.

`Cc1cc(C(c2ccccc2)c2cc(C)cc(C(C)(C)CC(C)(C)C)c2O)c(O)c(C(C)(C)CC(C)(C)C)c1`: the growth inhibition in experiment [1] was 3.9%; in experiment [2], 5%; in experiment [3] it was -10%; in experiment [4] it was 20.8%; in experiment [5] it was 5.2%; in experiment [6] it was 8%.

For `Nc1ccc(I)cc1`, the growth inhibition in experiment [1] is -10.8%; in experiment [2] it was -4.05%; in experiment [3] it was -34.6%; in experiment [4] it was -20.8%; in experiment [5] it was -23.2%; in experiment [6], -22.1%.

As for `CC1=NN(C(=O)CC(=O)Nc2ccc(C(=O)O)cc2)C(=O)C1N=Nc1ccc(S(N)(=O)=O)cc1` (centres undefined), the growth inhibition in experiment [1] was -4.7%; in experiment [2], -15.8%; in experiment [3], -1.5%; in experiment [4], -24.3%; in experiment [5] it was 0.55%; in experiment [6], -5.95%.

For the molecule `COc1ccc(OC)c(CNc2ccc(C(=O)O)cc2)c1`, the growth inhibition in experiment [1] is 11.4%; in experiment [2], -1.25%; in experiment [3], 15%; in experiment [4] it was -1.9%; in experiment [5], 6.75%; in experiment [6], 29.6%.

As for `O=C(O)c1cc(C(=O)O)cc(N(CCO)CCO)c1`, the growth inhibition is -19.1% in experiment [1]; -6.45% in experiment [2]; -6.8% in experiment [3]; -17.6% in experiment [4]; 21.8% in experiment [5]; -14.2% in experiment [6].

For `O=c1cccccc1Cl`, the growth inhibition was 14.8% in experiment [1]; -41.6% in experiment [2]; 20.9% in experiment [3]; 5.6% in experiment [4]; 40.8% in experiment [5]; 11.6% in experiment [6].

For the molecule `CC1(C)C/C(=C/c2ccccc2)C(=O)O1`, the growth inhibition is -14.6% in experiment [1]; -6.95% in experiment [2]; -3.45% in experiment [3]; -31.5% in experiment [4]; -4.05% in experiment [5]; -19.3% in experiment [6].

For `O=C(c1ccc([N+](=O)[O-])cc1)c1cc2ccccc2oc1=O`, the growth inhibition in experiment [1] is -12.1%; in experiment [2] it was -8.5%; in experiment [3] it was -9.85%; in experiment [4] it was -73%; in experiment [5], -18.4%; in experiment [6], -9%.

Take `CCc1ccccc1NOC`: the growth inhibition in experiment [1] is 7.65%; in experiment [2] it was -1.9%; in experiment [3] it was -1.05%; in experiment [4], -7.15%; in experiment [5] it was 8.45%; in experiment [6], 9.65%.

On to `NC(CSCCSCCSCC(N)C(=O)O)C(=O)O` (centres undefined), for which the growth inhibition in experiment [1] was -4.45%; in experiment [2], 0.1%; in experiment [3] it was 11.2%; in experiment [4] it was -9.05%; in experiment [5], -38.4%; in experiment [6], -4.5%.

For `CCOC(=O)c1ccnc(F)c1`, the growth inhibition in experiment [1] was 3.8%; in experiment [2], -15.7%; in experiment [3], -6.15%; in experiment [4] it was -8.8%; in experiment [5], 1%; in experiment [6], 3.6%.

For the molecule `COC(=O)C1C(=O)CC(C)(O)C(C(=O)OC)C1c1ccc(N(C)C)cc1` (centres undefined), the growth inhibition is -10.5% in experiment [1]; 19.9% in experiment [2]; 7.7% in experiment [3]; 53% in experiment [4]; 15.1% in experiment [5]; -25.4% in experiment [6].

With `CC(=O)OC1C(C)OC(n2cnc3c(=O)[nH]cnc32)C(OC(C)=O)C1OC(C)=O` (centres undefined), the growth inhibition in experiment [1] is 37.1%; in experiment [2] it was 9.25%; in experiment [3] it was 16.4%; in experiment [4] it was -7.3%; in experiment [5], 6.25%; in experiment [6], 27.8%.

As to `NC(=O)C(=O)N/N=C(\CC1(O)C(=O)Nc2ccccc21)c1ccc2ccccc2c1` (centres undefined), the growth inhibition in experiment [1] was 17.4%; in experiment [2] it was 16.5%; in experiment [3], 7.5%; in experiment [4], 48.5%; in experiment [5], 35%; in experiment [6], 12.1%.

On to `CC(C)(c1cn(Cc2ccccc2)c2ccccc12)c1cn(Cc2ccccc2)c2ccccc12`, for which the growth inhibition is 39% in experiment [1]; 4.2% in experiment [2]; 17.9% in experiment [3]; 21.1% in experiment [4]; -4.05% in experiment [5]; 10.8% in experiment [6].

Consider `COc1cc(CCNC2=CC(=O)c3cccnc3C2=O)ccc1O`, for which the growth inhibition is 36.4% in experiment [1]; 24.1% in experiment [2]; 40.2% in experiment [3]; 11.8% in experiment [4]; 3.8% in experiment [5]; 48.2% in experiment [6].

Consider `O=C(CCBr)OCCOc1ccccc1`, for which the growth inhibition in experiment [1] was 1.55%; in experiment [2], -3.6%; in experiment [3] it was 4.2%; in experiment [4], -39.8%; in experiment [5], 4.95%; in experiment [6], 2.7%.

Regarding `c1ccc(C2=Nc3ccccc3C(c3ccccc3)=Nc3ccccc32)cc1`, the growth inhibition in experiment [1] is 1.05%; in experiment [2], 3.7%; in experiment [3], -8.95%; in experiment [4], -18.5%; in experiment [5] it was -1.8%; in experiment [6] it was 2.05%.

Consider `Cc1cc(C)n2c(-c3ccccc3)nnc2c1`, for which the growth inhibition was 19.1% in experiment [1]; -7.2% in experiment [2]; -20.2% in experiment [3]; -7.05% in experiment [4]; 8.05% in experiment [5]; -8.85% in experiment [6].

Take `CCCNS(C)(=O)=O`: the growth inhibition in experiment [1] is 7.25%; in experiment [2] it was 1.2%; in experiment [3], 10.2%; in experiment [4], 3.15%; in experiment [5], 11.1%; in experiment [6], 3.6%.

`Cc1cccc(N(CCOS(C)(=O)=O)CCOS(C)(=O)=O)c1`: the growth inhibition is -8.6% in experiment [1]; -2.2% in experiment [2]; 14% in experiment [3]; -47.4% in experiment [4]; -5.2% in experiment [5]; -10.9% in experiment [6].

For the molecule `NC1=NN(c2ccccc2)C(=O)/C1=C\n1c(=S)[nH]c2ccccc21`, the growth inhibition is -22.4% in experiment [1]; -19.9% in experiment [2]; -39.6% in experiment [3]; -16.3% in experiment [4]; -25.4% in experiment [5]; -26.6% in experiment [6].

For the molecule `O=c1[nH]nc(Cc2ccc(Cl)cc2)n1O`, the growth inhibition in experiment [1] is 3.3%; in experiment [2] it was 5.3%; in experiment [3], 0.1%; in experiment [4], -26.6%; in experiment [5], -13.5%; in experiment [6], 1.65%.

On to `O=C(O)c1c(O)ccc(O)c1C(=O)O`, for which the growth inhibition in experiment [1] is -38.5%; in experiment [2] it was -30.8%; in experiment [3], -29.7%; in experiment [4] it was -21.1%; in experiment [5] it was -8.8%; in experiment [6], -11.2%.

Take `O=C(Nc1cc2c(cc1[N+](=O)[O-])-c1c(F)cccc1C2)C(F)(F)F`: the growth inhibition was 9.8% in experiment [1]; 1.4% in experiment [2]; 8.25% in experiment [3]; -14.2% in experiment [4]; 4.9% in experiment [5]; 2.15% in experiment [6].
